Test results published in PubChem BioAssay (NCATS).
Values without a mark were called inactive. Inconclusive results are not listed. A call without a number means that no potency is given here. Calls of active or inactive are those of the source. Unless noted, calls follow the shape of the dose curve; as a rule, active = well fitted curve in the direction sought with a large enough effect; inconclusive = small, poorly fitted or top-dose-only effect, or another doubt; inactive = no such curve, though single readings can be large; an effect the other way counts as inactive or inconclusive.

Key:
[1] = biological target: Cytochrome P450 1A2 (Homo sapiens) (UniProt P05177); assay: p450-cyp1a2 (AID 410; calls by dose curve; also: potency is read from the fitted curve at half-maximal effect)
In short: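 Luminescent readout of luciferin formed from Luciferin-ME by human CYP1A2; data normalized against complete inhibition by 57 uM furafylline. Enzyme 20nM, substrate 100uM at Km, 100mM KPO4 buffer, 60 min reaction at room temperature.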

[2] = biological target: Mitogen-activated protein kinase 10 (Mus musculus) (UniProt Q61831); assay: JNK3 AlphaScreen Assay (AID 530; active = well fitted curve in either direction with a large enough effect, not every such curve was filed as active;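 also: kinase came from lysate of stimulated human HepG2 cells; signal reports phosphorylation of biotinylated GST-cJun 1-79 at Ser73 with 10 µM ATP; series mostly up to about 57 µM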)
In short: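 Inhibitors reduce antibody binding to phosphorylated biotin-cJun, lowering AlphaScreen luminescence. Lysates from HepG2 cells pre-activated by IL-1beta plus TNF-alpha supplied JNK3; compounds were titrated.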

[3] = biological target: 3',5'-cyclic-AMP phosphodiesterase 4B (Homo sapiens) (UniProt Q07343); assay: qHTS Assay for Inhibitors of PDE-IV (AID 607; active = well fitted activation curve with a large enough effect in the main read-out, with a control signal flat, not every such curve was filed as active)
In short: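 Live HEK293 cells with a modified cyclic nucleotide-gated (CNG) channel report intracellular cAMP via membrane-potential dye fluorescence (ex 535/em 590 nm). Endogenous PDE-IV was targeted. Compounds were tested at up to 22.9 uM final; RO 20-1724 100 uM served as control.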

[4] = biological target: Cytochrome P450 3A4 (Homo sapiens) (UniProt P08684); assay: qHTS Assay for Activators of Cytochrome P450 3A4 (AID 885); also: nearly all actives have a fitted effect of over 65% in size
In short: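 Quantitative HTS format: compounds preincubated with 20nM human CYP3A4 and Luciferin-PPXE substrate at KM, reaction started by NADPH regeneration, stopped after 60 min, luciferase luminescence read 20 min later.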

[5] = biological target: Cytochrome P450 2C19 (Homo sapiens) (UniProt P33261); assay: qHTS Assay for Inhibitors and Substrates of Cytochrome P450 2C19 (AID 899); also: nearly all actives have a fitted effect of over 60% in size; also: potency is read from the fitted curve at half-maximal effect
In short: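 Human CYP2C19 (5nM) with Luciferin-H EGE at 10uM (its KM) in 50mM KPO4 was preincubated with compound for 10 min at 37C. NADPH regeneration started a 60 min 37C reaction. Luciferin was read by luminescence, normalized to 57uM ketoconazole.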

[6] = biological target: Tyrosyl-DNA phosphodiesterase 1 (Homo sapiens) (UniProt Q9NUW8); assay: Confirmation Assay for Inhibitors of Tyrosyl-DNA Phosphodiesterase (TDP1) (AID 489007); details: recombinant human TDP1 enzymatic activity, dose-response; also: potency is read from the fitted curve at half-maximal effect; nearly all actives have a fitted effect of over 40% in size
In short: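 Tdp1 1 nM + cpd, 15 min RT; add biotin/phosphotyrosine-FITC oligo 15 nM, 5 min RT; add AS donor/acceptor beads 10 ug/ml, 10 min RT; read AlphaScreen. No-enzyme wells = max signal.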

[7] = biological target: Cytochrome P450 2C9 (Homo sapiens) (UniProt P11712); assay: qHTS Assay for Inhibitors and Substrates of Cytochrome P450 2C9 (AID 883); also: nearly all actives have a fitted effect of over 60% in size; also: potency is read from the fitted curve at half-maximal effect
In short: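 Human CYP2C9 (10nM) hydroxylated Luciferin-H (100uM, at its KM) to luciferin in 25mM KPO4. Compound was preincubated 10 min at 37C, then NADPH regeneration started a 60 min reaction at 37C. Luminescence was read after detection reagent, normalized to 57uM sulphaphenazole.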

[8] = biological target: Cytochrome P450 3A4 (Homo sapiens) (UniProt P08684); assay: qHTS Assay for Inhibitors and Substrates of Cytochrome P450 3A4 (AID 884); also: potency is read from the fitted curve at half-maximal effect; nearly all actives have a fitted effect of over 50% in size
In short: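 20 nM human CYP3A4 with 25 uM Luciferin-PPXE (at KM) in 200 mM KPO4, preincubated 10 min with compound; NADPH regeneration started a 60 min RT reaction. Luciferin detected by luminescence, normalized to 57 uM ketoconazole as full inhibition.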

[9] = biological target: Cytochrome P450 2D6 (Homo sapiens) (UniProt P10635); assay: qHTS Assay for Inhibitors and Substrates of Cytochrome P450 2D6 (AID 891); also: nearly all actives have a fitted effect of over 60% in size; also: potency is read from the fitted curve at half-maximal effect
In short: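 Human CYP2D6 (5 nM) with 30 uM Luciferin-ME EGE (at Km) in 100 mM KPO4, compound preincubated 10 min, then NADPH regeneration system for 60 min at room temperature. Luciferin read by luminescence; normalized to 1.43 uM quinidine.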

Chain of Cytochrome P450 2C19 (Homo sapiens) (P33261 whole entry, looked up): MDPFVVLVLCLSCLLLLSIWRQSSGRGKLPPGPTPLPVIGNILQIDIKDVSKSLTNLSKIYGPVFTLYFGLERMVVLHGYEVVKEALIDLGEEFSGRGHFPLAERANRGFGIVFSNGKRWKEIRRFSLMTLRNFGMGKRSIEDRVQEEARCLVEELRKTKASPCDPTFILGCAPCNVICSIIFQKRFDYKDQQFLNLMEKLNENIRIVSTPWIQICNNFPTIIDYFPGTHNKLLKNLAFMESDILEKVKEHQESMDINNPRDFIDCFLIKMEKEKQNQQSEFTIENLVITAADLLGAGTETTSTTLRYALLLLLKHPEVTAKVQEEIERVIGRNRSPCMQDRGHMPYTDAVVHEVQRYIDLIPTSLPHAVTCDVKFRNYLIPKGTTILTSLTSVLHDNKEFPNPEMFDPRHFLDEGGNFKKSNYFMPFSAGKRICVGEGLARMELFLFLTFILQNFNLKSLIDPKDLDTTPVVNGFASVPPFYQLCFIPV
Chain of 3',5'-cyclic-AMP phosphodiesterase 4B (Homo sapiens) (Q07343 whole entry, looked up): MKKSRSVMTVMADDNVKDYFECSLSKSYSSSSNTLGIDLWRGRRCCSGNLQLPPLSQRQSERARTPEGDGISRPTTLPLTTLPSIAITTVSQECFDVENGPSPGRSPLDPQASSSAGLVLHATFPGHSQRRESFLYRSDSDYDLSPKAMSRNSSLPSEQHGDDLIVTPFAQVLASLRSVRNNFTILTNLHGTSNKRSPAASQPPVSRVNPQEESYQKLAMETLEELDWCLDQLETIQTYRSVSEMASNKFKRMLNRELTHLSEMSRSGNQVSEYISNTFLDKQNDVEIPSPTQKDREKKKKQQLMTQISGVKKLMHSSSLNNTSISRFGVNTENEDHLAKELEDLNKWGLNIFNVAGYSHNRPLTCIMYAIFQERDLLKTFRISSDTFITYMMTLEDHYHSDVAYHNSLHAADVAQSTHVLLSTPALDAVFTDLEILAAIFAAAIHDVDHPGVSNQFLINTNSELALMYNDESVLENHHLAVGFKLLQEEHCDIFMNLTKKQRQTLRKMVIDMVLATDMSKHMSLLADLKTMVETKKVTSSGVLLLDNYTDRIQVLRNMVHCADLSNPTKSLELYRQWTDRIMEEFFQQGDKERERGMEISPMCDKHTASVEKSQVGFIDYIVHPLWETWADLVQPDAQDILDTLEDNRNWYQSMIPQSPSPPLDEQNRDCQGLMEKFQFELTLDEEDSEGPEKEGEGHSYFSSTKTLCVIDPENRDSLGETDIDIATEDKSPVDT
Chain of Cytochrome P450 1A2 (Homo sapiens) (P05177 whole entry, looked up): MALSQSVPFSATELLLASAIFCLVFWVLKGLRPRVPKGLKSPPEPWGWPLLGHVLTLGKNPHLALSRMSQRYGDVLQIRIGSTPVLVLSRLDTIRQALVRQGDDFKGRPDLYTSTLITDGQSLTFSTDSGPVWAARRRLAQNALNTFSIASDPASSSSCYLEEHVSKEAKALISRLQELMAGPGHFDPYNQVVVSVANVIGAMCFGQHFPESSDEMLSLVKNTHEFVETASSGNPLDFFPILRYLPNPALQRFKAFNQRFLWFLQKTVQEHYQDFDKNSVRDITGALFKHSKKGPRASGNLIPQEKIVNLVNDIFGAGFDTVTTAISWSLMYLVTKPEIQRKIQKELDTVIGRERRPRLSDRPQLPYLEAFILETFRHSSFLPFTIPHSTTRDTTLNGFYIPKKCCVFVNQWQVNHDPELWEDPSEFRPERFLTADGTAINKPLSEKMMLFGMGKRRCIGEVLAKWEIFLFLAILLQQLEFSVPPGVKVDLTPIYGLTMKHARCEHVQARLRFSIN
Chain of Cytochrome P450 2D6 (Homo sapiens) (P10635 whole entry, looked up): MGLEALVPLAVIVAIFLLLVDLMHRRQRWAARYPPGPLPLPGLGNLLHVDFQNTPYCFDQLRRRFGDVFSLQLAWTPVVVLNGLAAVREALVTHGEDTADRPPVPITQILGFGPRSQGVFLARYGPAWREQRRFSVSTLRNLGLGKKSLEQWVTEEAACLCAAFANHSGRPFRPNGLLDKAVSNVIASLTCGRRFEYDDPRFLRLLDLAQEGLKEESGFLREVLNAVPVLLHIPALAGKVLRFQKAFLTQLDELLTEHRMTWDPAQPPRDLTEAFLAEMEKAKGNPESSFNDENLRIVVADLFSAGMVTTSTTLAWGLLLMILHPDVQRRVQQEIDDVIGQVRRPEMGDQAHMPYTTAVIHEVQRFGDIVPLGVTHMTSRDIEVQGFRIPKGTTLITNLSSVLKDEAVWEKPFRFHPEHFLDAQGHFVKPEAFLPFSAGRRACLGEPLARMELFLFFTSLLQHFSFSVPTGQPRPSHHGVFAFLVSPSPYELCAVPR
Chain of Cytochrome P450 2C9 (Homo sapiens) (P11712 whole entry, looked up): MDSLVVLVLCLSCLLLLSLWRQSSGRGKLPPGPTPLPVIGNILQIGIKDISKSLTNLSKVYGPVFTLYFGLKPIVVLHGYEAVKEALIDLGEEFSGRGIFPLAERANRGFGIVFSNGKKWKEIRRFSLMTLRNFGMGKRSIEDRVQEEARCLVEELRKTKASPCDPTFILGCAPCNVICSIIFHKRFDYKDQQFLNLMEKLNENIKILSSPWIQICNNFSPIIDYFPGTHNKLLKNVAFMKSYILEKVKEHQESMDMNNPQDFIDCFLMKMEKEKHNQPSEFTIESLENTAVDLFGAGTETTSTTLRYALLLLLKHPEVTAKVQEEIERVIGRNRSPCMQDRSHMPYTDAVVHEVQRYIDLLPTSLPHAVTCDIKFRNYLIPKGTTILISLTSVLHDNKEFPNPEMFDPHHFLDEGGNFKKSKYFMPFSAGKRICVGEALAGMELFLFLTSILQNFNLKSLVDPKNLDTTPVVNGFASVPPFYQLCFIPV
Chain of Cytochrome P450 3A4 (Homo sapiens) (P08684 whole entry, looked up): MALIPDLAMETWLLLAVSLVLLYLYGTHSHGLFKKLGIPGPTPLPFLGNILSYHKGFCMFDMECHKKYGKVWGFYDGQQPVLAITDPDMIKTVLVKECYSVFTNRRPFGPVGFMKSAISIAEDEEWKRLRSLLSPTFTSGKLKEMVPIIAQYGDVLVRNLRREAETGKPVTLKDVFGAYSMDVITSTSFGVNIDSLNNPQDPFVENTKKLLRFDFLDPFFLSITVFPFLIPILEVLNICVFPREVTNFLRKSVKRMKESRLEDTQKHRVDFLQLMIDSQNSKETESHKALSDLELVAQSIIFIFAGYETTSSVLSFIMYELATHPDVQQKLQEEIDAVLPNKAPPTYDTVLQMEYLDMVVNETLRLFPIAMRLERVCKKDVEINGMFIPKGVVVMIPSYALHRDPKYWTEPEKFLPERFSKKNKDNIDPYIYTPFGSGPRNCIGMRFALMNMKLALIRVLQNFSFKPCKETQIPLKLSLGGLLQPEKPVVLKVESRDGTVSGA
Chain of Tyrosyl-DNA phosphodiesterase 1 (Homo sapiens) (Q9NUW8 whole entry, looked up): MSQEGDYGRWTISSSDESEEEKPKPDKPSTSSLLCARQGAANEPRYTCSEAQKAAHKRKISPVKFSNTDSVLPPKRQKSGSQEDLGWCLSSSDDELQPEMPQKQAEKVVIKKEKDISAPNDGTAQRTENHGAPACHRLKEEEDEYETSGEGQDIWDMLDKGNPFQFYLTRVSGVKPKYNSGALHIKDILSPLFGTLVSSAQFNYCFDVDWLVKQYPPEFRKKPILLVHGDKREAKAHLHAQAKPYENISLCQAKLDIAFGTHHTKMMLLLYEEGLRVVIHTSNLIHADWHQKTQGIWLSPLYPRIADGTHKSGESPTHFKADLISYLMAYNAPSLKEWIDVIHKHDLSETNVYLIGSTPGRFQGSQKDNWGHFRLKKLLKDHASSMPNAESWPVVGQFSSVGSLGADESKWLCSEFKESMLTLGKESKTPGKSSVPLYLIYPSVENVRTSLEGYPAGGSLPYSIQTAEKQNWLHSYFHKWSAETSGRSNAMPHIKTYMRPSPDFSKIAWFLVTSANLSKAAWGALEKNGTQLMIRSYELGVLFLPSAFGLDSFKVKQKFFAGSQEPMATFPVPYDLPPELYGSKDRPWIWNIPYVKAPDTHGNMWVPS

Row | Compound | Potency [1] | Potency [2] | Potency [3] | Potency [4] | Potency [5] | Potency [6] | Potency [7] | Potency [8] | Potency [9]
1 | CCCC[C@@H]1C[C@H]1C(NC(=O)c1ccc(-c2ccccc2)cc1)c1ccc(-c2ccccc2)cc1 (stereo partly drawn) | inactive | inactive | inactive |  |  |  |  |  | 
2 | CCCCC#Cc1ccccc1CC(=O)Nc1ccccc1 | 2.51 µM (active) | inactive |  | inactive | 0.794 µM (active) | 31.6 µM (active) |  |  | 
3 | COC(=O)[C@@]1(Cc2ccccc2)[C@H]2c3cc(C(=O)N(C)C)n(CCN4CNCC4=O)c3C[C@H]2CN1C(=O)c1ccccc1 | 5.01 µM (active) | inactive |  |  |  |  |  |  | 
4 | COCCn1c(C(=O)N2CCCC2)cc2c1C[C@H]1CN(C(=O)c3ccccc3)[C@@](Cc3ccc(F)cc3)(C(=O)OC)[C@@H]21 | 31.6 µM (active) | inactive | inactive |  |  |  |  |  | 
5 | CCc1c2c(nc3cccc(SC)c13)COC2 | 2.51 µM (active) | inactive |  |  |  |  |  |  | 
6 | CCCc1cc2c(n1Cc1cc(F)cc(F)c1)C(C)C1CN(C(=O)c3ccccc3)C(C)(C(=O)OC)C21 (stereo not drawn) | inactive | inactive | inactive | inactive |  |  | 6.31 µM (active) | 3.16 µM (active) | 
7 | COC(=O)[C@@]1(Cc2ccc(OC)cc2)[C@H]2c3cc(C(=O)N4CCCC4)n(Cc4c(CO)[nH]cc(C)c4=O)c3C[C@H]2CN1C(=O)c1ccccc1 | 25.1 µM (active) | inactive | inactive |  |  |  |  |  | 
8 | CC1=C(C(=O)OCc2ccccc2)C(c2ccccc2)NC(=O)N1CCCCCC(=O)O (stereo not drawn) | 20 µM (active) | inactive | inactive |  |  |  |  |  | 
9 | C[C@@]1(C(NC(=O)c2ccc(-c3ccccc3)cc2)c2ccc(Cl)cc2)C[C@H]1C1CCCCC1 (stereo partly drawn) | inactive | inactive |  |  |  |  |  |  | 
10 | COC(=O)[C@@]1(Cc2ccc(F)cc2)[C@H]2c3cc(C(=O)N4CCCC4)n(CCO)c3C[C@H]2CN1C(=O)c1ccccc1 | 25.1 µM (active) | inactive | inactive |  |  |  |  |  | 
11 | CCC#CCOCC(=S)Nc1ccccc1 | 15.8 µM (active) | inactive | inactive |  |  |  |  |  | 
12 | COC(=O)[C@@]1(Cc2ccc(F)cc2)[C@H]2c3cc(C(=O)N4CCCC4)n(CCF)c3C[C@H]2CN1C(=O)c1ccccc1 | 15.8 µM (active) | inactive | inactive |  |  |  |  |  | 
13 | COC(=O)c1ccc(C#CC(NP(=O)(c2ccccc2)c2ccccc2)c2ccccc2)cc1 (stereo not drawn) | 20 µM (active) | inactive |  |  |  |  |  |  | 
14 | O=C(N[C@@H](c1ccccc1)[C@@H]1C[C@H]1C(=O)O)OCc1ccccc1 | 20 µM (active) | inactive | inactive |  |  |  |  |  | 
15 | COC(=O)[C@@]1(Cc2ccc(OC)cc2)[C@H]2c3cc(C(=O)N(C)C)n(CCN4CNCC4=O)c3C[C@H]2CN1C(=O)c1ccccc1 | 20 µM (active) | inactive | inactive |  |  |  |  |  | 
16 | CCC[C@@H]1C[C@@]1(CCC)C(NC(=O)c1ccc(-c2ccccc2)cc1)c1cccc(Cl)c1 (stereo partly drawn) | inactive | inactive | inactive |  |  |  |  |  | 
17 | COCC1C2CC[C@H]3C(OCc4ccc(OC)cc4)OC[C@]4(C)[C@H]3C2=C(CN4C(=O)OC(C)(C)C)[C@H](C)C1COC (stereo partly drawn) | 15.8 µM (active) | inactive | inactive | inactive |  |  |  | 1.58 µM (active) | 
18 | CC(=O)N[C@@H](c1ccccc1)[C@]1(C)C[C@H]1[C@@H](C)C(=O)Nc1ccc2ccccc2c1 | 12.6 µM (active) | inactive | inactive | inactive | 0.398 µM (active) |  | 6.31 µM (active) | 7.94 µM (active) | 

Row | Compound | Potency [1] | Potency [2] | Potency [3] | Potency [4] | Potency [5] | Potency [6] | Potency [7] | Potency [8] | Potency [9]
19 | COC(=O)[C@@]1(Cc2ccccc2)[C@H]2c3cc(C(=O)N4CCCC4)n(Cc4cc(F)cc5c4OCOC5)c3C[C@H]2CN1C(=O)c1ccccc1 | inactive | inactive | inactive | inactive | 0.251 µM (active) |  | 0.316 µM (active) | 3.98 µM (active) | 
20 | COC(=O)[C@@]1(Cc2ccc(F)cc2)[C@H]2c3cc(C(=O)N4CCCC4)n(Cc4ccc(OC(F)(F)F)cc4)c3C[C@H]2CN1C(=O)c1ccccc1 | inactive | inactive | inactive | inactive |  |  | 6.31 µM (active) | 2.51 µM (active) | 
21 | COC(=O)[C@@]1(Cc2ccc(F)cc2)[C@H]2c3cc(C(=O)N(C)C)n(Cc4ccc(Cl)c(C(F)(F)F)c4)c3C[C@H]2CN1C(=O)c1ccccc1 | 15.8 µM (active) | inactive | inactive | inactive |  |  | 3.98 µM (active) | 2 µM (active) | 
22 | C=C(CC1([C@@H](NP(=O)(c2ccccc2)c2ccccc2)[C@H]2C[C@@H]2CCN(C(=O)OCC)S(=O)(=O)c2ccc(C)cc2)CC1)c1ccccc1 | inactive | inactive | inactive | inactive |  |  |  | 1.58 µM (active) | 
23 | COC(=O)[C@@]1(Cc2ccccc2)[C@H]2c3cc(C(=O)N4CCCC4)n(Cc4c(CO)[nH]cc(C)c4=O)c3C[C@H]2CN1C(=O)c1ccccc1 | 5.01 µM (active) | inactive | inactive | inactive |  |  |  | 2.51 µM (active) | 
24 | CC1(C)C(=O)C(c2ccccc2)=C2CN3C(=O)N(CCc4ccccc4)C(=O)C3(Cc3ccc(C(F)(F)F)cc3)C=C21 (stereo not drawn) | inactive | inactive | inactive | inactive |  |  |  | 2 µM (active) | 
25 | CC1=C(\C=C/C(C)=C/C=C\C(C)=C\CO)C(C)(C)CCC1 | inactive | inactive | inactive |  | inactive |  | inactive |  | inactive
26 | CC1=C(C(=O)OCc2ccccc2)C(c2ccc3ccccc3c2)NC(=O)N1CCCCCC(=O)O (stereo not drawn) | 20 µM (active) | inactive | inactive | inactive |  |  | 7.94 µM (active) |  | 
27 | COC(=O)[C@@]1(Cc2ccccc2)[C@H]2c3cc(C(=O)N4CCCC4)n(CCc4ccccn4)c3C[C@H]2CN1C(=O)c1ccccc1 | inactive | inactive | inactive | inactive |  |  |  | 2 µM (active) | 
28 | COC(=O)[C@@]1(Cc2ccc(F)cc2)[C@H]2c3cc(C(=O)N4CCCC4)n(CCCNc4ncc(C(F)(F)F)cc4Cl)c3C[C@H]2CN1C(=O)c1ccccc1 | inactive | inactive | inactive | inactive |  |  | 3.16 µM (active) | 2.51 µM (active) | 
29 | COC(=O)[C@@]1(Cc2ccc(F)cc2)[C@H]2c3cc(C(=O)N4CCCC4)n(Cc4ccccn4)c3C[C@H]2CN1C(=O)c1ccccc1 | 20 µM (active) | inactive | inactive | inactive |  |  | 2 µM (active) |  | 
30 | O=C(Nc1ccc2ccccc2c1)[C@H]1C[C@@H]1[C@H](NP(=O)(c1ccccc1)c1ccccc1)c1ccccc1 | 10 µM (active) | inactive | inactive | inactive | 3.16 µM (active) |  | 3.16 µM (active) | 2.51 µM (active) | 
31 | Nc1ccccc1C#Cc1ccccc1 | 0.501 µM (active) | inactive | inactive | inactive |  |  | 7.94 µM (active) |  | 
32 | C[C@@H](C(=O)Nc1ccc2ccccc2c1)[C@H]1C[C@]1(C)[C@H](NP(=O)(c1ccccc1)c1ccccc1)c1ccccc1 | 10 µM (active) | inactive | inactive | inactive |  |  | 3.16 µM (active) | 2 µM (active) | 0.794 µM (active)
33 | Cc1cc(C(=O)N[C@H](c2ccccc2)[C@@]2(C)C[C@@H]2[C@@H](C)C(=O)Nc2ccc3ccccc3c2)n(C)n1 | 20 µM (active) | inactive | inactive | inactive |  |  | 7.94 µM (active) | 0.794 µM (active) | 0.0398 µM (active)
34 | COC(=O)[C@@]1(Cc2ccc(F)cc2)[C@H]2c3cc(C(=O)N(C)C)n(CCCNc4ccc(C(F)(F)F)cc4Cl)c3C[C@H]2CN1C(=O)c1ccccc1 | inactive | inactive | inactive | inactive |  |  |  | 1.58 µM (active) | 
35 | C[C@@H](C(=O)Nc1ccc2ccccc2c1)[C@@H]1C[C@@]1(C)[C@@H](NS(=O)(=O)c1ccc2ccccc2c1)c1ccccc1 | 10 µM (active) | inactive | inactive | inactive |  |  | inactive |  | 
